# FLuc counter – inhibits or activates purified firefly luciferase, miR-21 counter-screen; P08659; Potency, µM (titrated, usually from 57.5 µM), without a hit: at the top dose activity change, negative = inhibition, actives largely listed as inhibitors; 360,000 tested, 6.9% active; AID 588342; purified FLuc, Km substrates, luminescence inhibition;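 further: plate controls were vehicle for no effect and reference inhibitor for full effect; nearly all actives have a fitted effect of over 55% in size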
# Target sequence (P08659 whole entry, looked up): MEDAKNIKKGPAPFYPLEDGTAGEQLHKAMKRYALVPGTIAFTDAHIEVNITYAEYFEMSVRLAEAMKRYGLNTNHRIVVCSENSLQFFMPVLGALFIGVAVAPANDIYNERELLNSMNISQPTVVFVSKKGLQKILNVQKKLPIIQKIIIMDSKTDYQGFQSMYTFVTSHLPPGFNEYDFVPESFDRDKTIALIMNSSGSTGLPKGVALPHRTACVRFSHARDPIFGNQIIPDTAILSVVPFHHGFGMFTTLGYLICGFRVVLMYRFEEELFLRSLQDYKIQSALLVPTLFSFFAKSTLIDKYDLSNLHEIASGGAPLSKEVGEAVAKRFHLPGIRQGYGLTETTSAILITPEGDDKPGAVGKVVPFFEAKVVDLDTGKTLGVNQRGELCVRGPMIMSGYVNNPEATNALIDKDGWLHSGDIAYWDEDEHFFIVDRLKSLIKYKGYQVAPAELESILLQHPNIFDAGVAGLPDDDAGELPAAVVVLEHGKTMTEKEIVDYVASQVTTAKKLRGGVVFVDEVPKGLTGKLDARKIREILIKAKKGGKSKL
#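 Purified P. pyralis luciferase, 10 nM final, with Km-level 10 uM D-luciferin and 10 uM ATP in 50 mM Tris acetate pH 7.5, 10 mM Mg acetate, 0.01% Tween-20, 0.05% BSA; 6-point qHTS titration about 60 µM downward; luminescence read.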
# SMN2 splice up – enhancers of SMN2 splice variant expression. HEK293 SMN2-luciferase splicing reporter, luminescence, 30-36 h. Potency, µM (doses to about 46.1 µM), for the others: at the highest dose activity change, positive = activation, hits mostly activators. AID 1458. 210,000 tested, 2.8% active; further: % of control where 0% means no effect; nearly all actives have a fitted effect of over 55% in size
#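 HEK293 cells carry an SMN2 minigene-luciferase reporter in which exon 7 inclusion puts luciferase in frame. Cells were seeded at 2000 cells/well, attached for 10-12 hours, then exposed to compounds for 30-36 hours at 37C before ONE-Glo luminescence.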
# Luc counter – blocks Kinase-Glo luciferase, a counter-screen artifact. 200,000 tested, 0.28% active. Potency, µM (series often up to 38.3 µM), for inactives: at the top dose activity change, negative = inhibition, usual class: inhibitors. Q27757. Kinase-Glo luciferase, ATP luminescence, 8 min; further: on the % scale 0 is the no-effect control and ±100 the full control effect; nearly all actives have a fitted effect of over 60% in size
#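 Kinase-Glo luciferase light output from ATP and luciferin was measured with 10 uM ATP, within the enzyme's linear range. Buffer: 50 mM imidazole pH 7.2, 50 mM KCl, 7 mM MgCl2, 0.01% Tween 20, 0.05% BSA; luminescence read after 8 min at ambient temperature.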
# Rab9 prom act – Rab9 promoter activation; AID 485297; Huh7 Rab9 promoter-luciferase reporter, luminescence, 24 h; Potency, µM (doses to about 9.22 µM), for the others: at the top dose activation, negative = inhibition, hits mostly activators; 320,000 tested, 2.8% active; further: % of control where 0% means no effect; nearly all actives have a fitted effect of over 60% in size
#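 Using Huh7 cells stably transfected with Rab9 promoter–luciferase, compounds were incubated 24 h at 37 °C, 5% CO2; luciferase luminescence was read 10 min after reagent addition.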
# NPC1 prom act – activates the NPC1 promoter; 320,000 tested, 2.4% active; Potency, µM (doses to about 9.22 µM), inactives show top-dose activation, usual class: activators; Huh7 NPC1 promoter luciferase reporter, 24 h; further: % of control where 0% means no effect; nearly all actives have a fitted effect of over 60% in size
#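 Luminescence read-out of NPC1 promoter-driven luciferase in stably transfected Huh7 cells; compounds delivered in DMSO and left 24 h at 37C, 5% CO2, qHTS titration format.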
# ELG1 genotox – inducers of genotoxicity in HEK293T ELG1-luciferase cells; HEK293T ELG1-luciferase reporter, luminescence, 16 h; Potency, µM (series often up to 46 µM), inactives show at the top dose activity change, positive = activation, usual class: activators; 330,000 tested, 1.3% active; AID 504466; further: % of control where 0% means no effect; nearly all actives have a fitted effect of over 60% in size
#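 After overnight (16 hr) compound treatment at 37 °C, ELG1-luciferase HEK293T cells were lysed with ONE-Glo; luminescence quantified 30 min later at room temperature.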
# Active calls of the source: *; ? = inconclusive; · = no result given; [ ] = dose if it differs, or a comment. The list is not random: actives were taken first. Their share in the collection is about 7.5%. The call rests on the fitted dose curve; in most records, active means well fitted curve in the direction sought with a large enough effect; inconclusive means small, poorly fitted or top-dose-only effect, or another doubt; inactive means no such curve, though single readings can be large; an effect the other way counts as inactive or inconclusive. Potency means the concentration at half of the fitted maximal effect.
SMILES,FLuc counter,SMN2 splice up,Luc counter,Rab9 prom act,NPC1 prom act,ELG1 genotox
O=C(O)c1cccc(Cn2c(Cl)c(/C=N/Nc3ccccc3)sc2=O)c1,27µM*,-32%,5%,0%,-1%,25%
COc1cc(SC)ccc1C(=O)Nc1cccc(C)n1,3.4µM*,11µM*,-4%,2µM*,?,?
COCCNC(=O)c1cc2sc3ccccc3c2s1,11µM*,14µM*,-2%,2.8µM*,?,15µM*
Cc1cc(-c2csc(NC(=O)c3cc4ccccc4o3)n2)c(C)n1C,9.5µM*,2%,-2%,23%,13%,6%
CC(=O)Nc1cccc(-c2cn3cccnc3n2)c1,-2%,·,·,·,·,·
O=C(Nc1nc(-c2cccs2)c(-c2ccccc2)s1)c1ccco1,-3%,-9%,-3%,5%,-8%,4%
CCOC(=O)N1CCN(CC(=O)Nc2nc3ccccc3s2)CC1,0%,·,·,0%,-5%,-4%
O=C(O)c1cccc(-n2cccc2C=C2C(=O)c3ccccc3C2=O)c1,12µM*,·,·,-3%,-2%,9%
CC(=O)c1ccc(NC(=S)NC2CCCC(C)C2C)cc1 (centres undefined),?,12%,0%,2%,-2%,1%
CCN(CC)C(=O)c1sc(NC(=O)c2ccncc2)c(C(=O)OC)c1C,-2%,-11%,1%,-4%,-3%,-1%
CC(=O)N1CCN(C(=S)c2ccc(-c3ccc(Cl)cc3)o2)CC1,?,·,·,-1%,0%,0%
CCc1ccc(-n2c(SCC(=O)NC3CCS(=O)(=O)C3)nc3ccccc3c2=O)cc1 (centres undefined),5%,·,·,-2%,-4%,0%
C/C(=N\OCc1ccc(C#N)cc1)c1ccc(S(=O)(=O)N(C)C)cc1,21µM*,·,·,11%,?,1%
N=c1oc2cc(O)ccc2cc1C(=O)Nc1ccccn1,?,-7%,-3%,2%,1%,4%
Cc1ccsc1/C=C1\CCC(C2CCCC2)C1=O (centres undefined),2.1µM*,·,-18%,3.5µM*,2.8µM*,?
Cc1ccnc(NC(=O)c2ccc(Cl)c(NC(=O)c3ccccc3C)c2)c1,-16%,·,·,6%,1%,-7%
CCOc1ccc(NC(=O)NCCN2CCN(c3cc(Cl)ccc3C)CC2)cc1,?,7%,·,·,·,·
O=C(OCCCCOC(=O)c1ccccc1)c1ccccc1,-1%,·,·,-6%,-7%,-2%
Cc1ccc(NC(=S)N2CCCC(c3nc4ccc(C)cc4[nH]3)C2)c(C)c1 (centres undefined),-8%,-4%,-2%,0%,1%,-7%
CCn1c(=O)c(C(=O)Nc2ccc(C)cc2)c(O)c2ccccc21,?,·,·,22%,14%,7%
COc1ccc(C(=O)Nc2nc3ccccc3c(=O)[nH]2)cc1,2.7µM*,13µM*,-11%,0.4µM*,0.71µM*,?
CCc1nnc(NC(=O)c2cc(-c3ccc(C)o3)nc3ccccc23)s1,11µM*,·,·,2%,-1%,-1%
CC(Sc1nnc2n1CCCCC2)C(=O)Nc1ccc(S(N)(=O)=O)cc1 (centres undefined),-2%,·,·,1%,1%,1%
O=C(Nc1nc(-c2ccccn2)cs1)c1cc2ccccc2o1,5.4µM*,-77%,-20%,4%,9%,-8%
COc1ccccc1N=Nc1c(C)[nH]n(-c2ccccc2)c1=O,11µM*,·,·,?,?,-3%
SMILES,FLuc counter,SMN2 splice up,Luc counter,Rab9 prom act,NPC1 prom act,ELG1 genotox
COC(=O)Cc1ccc(NC(=O)c2ccc(NC(=O)c3ccco3)cc2)cc1,-2%,-45%,1%,7%,-4%,2%
Cc1nc2cc(NC(=O)NCc3ccco3)ccc2n1C,?,?,-6%,?,27%,15µM*
Cc1nnc(NC(=O)c2ccc3ccccc3c2)s1,11µM*,·,·,1.4µM*,1.8µM*,4.6µM*
Cc1cc(C)c2nc(N3CCCC(C(=O)NCCCN4CCOCC4)C3)sc2c1 (centres undefined),?,14µM*,-4%,?,23%,15%
O=[N+]([O-])c1ccc2oc(C3CCCCC3)nc2c1,17µM*,·,1%,?,15%,?
CCOc1ccccc1Nc1ncnc2c1cnn2-c1ccc(C)cc1,15µM*,·,·,·,·,·
Cc1ccc(C(=O)N=c2sccn2C)o1,4%,·,·,0%,-4%,11%
O=C1/C(=C/c2cccc(F)c2)Oc2cc(O)ccc21,11µM*,·,·,5%,19%,1%
Cc1cc(=O)n(-c2ccc3ccccc3n2)[nH]1,?,21%,-6%,0%,8%,?
O=C(c1cc(-c2ccc(Cl)cc2)nc2ccccc12)N1CCOCC1,19µM*,·,·,6%,1%,-13%
Cc1nc(-c2ccc([N+](=O)[O-])cc2)sc1C(=O)O,27µM*,·,-9%,?,24%,?
CCCCCCCCCC(=O)N/N=C/c1ccc(C)s1,6%,·,-5%,3%,0%,?
CCc1nn(CC(=O)Nc2ccc(N(CC)CC)cc2C)c(=O)c2cc3sccc3n12,1%,-13%,·,·,·,·
CCCc1cc(=O)oc2cc(OCC(=O)N3CCN(C(=O)C4COc5ccccc5O4)CC3)ccc12 (centres undefined),-2%,·,·,-6%,-1%,-14%
COCCNC(=O)COc1ccc(C)cc1C,-2%,7%,4%,14%,0%,10%
Cc1nc2cc(NC(=O)NCCCO)ccc2o1,-2%,·,-3%,-3%,2%,3%
O=C(O)c1ccccc1SCc1csc(-c2ccccc2)n1,?,·,·,?,24%,?
CC(C)Oc1cccc(C(=O)Nc2ccc(CN3CCOCC3)cc2)c1,12µM*,-48%,3%,1%,6%,-4%
CCOc1ccc(NC(=O)CN(C)C(=O)c2cccc3ccccc23)cc1OCC,3%,·,·,-5%,-3%,0%
CCCOc1ccc(/C=C/C(=O)OCC(=O)N(C)c2c(N)n(Cc3ccccc3)c(=O)[nH]c2=O)cc1OCC,5%,·,·,3%,1%,0%
Cc1ccc(-c2c(C(=O)N3CCN(c4cc(Cl)ccc4C)CC3)oc(=O)c3ccccc23)cc1,3%,0%,·,·,·,·
COc1ccc2nc(NC(=O)CN(C)S(=O)(=O)c3cccs3)sc2c1,17µM*,3%,5%,18%,18%,-4%

# Assay outcomes from PubChem.
